Test [1] is described as follows: NCI Yeast Anticancer Drug Screen. Data for the rad50 strain (AID 155).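 Note: 0% = growth of vehicle-only cultures of the same strain.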 Particulars: S. cerevisiae rad50 strain growth inhibition, hits give high values. In outline: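 DNA repair mutant yeast, compound exposure, growth read-out; inhibition is taken relative to vehicle.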
Test [2] can be described thus: NCI Yeast Anticancer Drug Screen. Data for the mec2-1 strain (AID 157). To be noted: S. cerevisiae mec2-1 strain, hits give high values. The gist of the method:
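Using mec2-1 yeast: add compound, measure growth, express inhibition versus vehicle-treated cultures.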

Test [3] is described as follows: NCI Yeast Anticancer Drug Screen. Data for the sgs1 mgt1 strain (AID 161).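 Note: 0% = growth of cultures given vehicle only.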 To be noted: S. cerevisiae sgs1 mgt1 strain, hits give high values. In outline: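 Percent growth inhibition was derived by comparing compound-exposed mutant yeast with vehicle-exposed cultures. The strain carries alterations in DNA damage repair.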
Test [4] can be described thus: NCI Yeast Anticancer Drug Screen. Data for the cln2 rad14 strain (AID 165).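 Note: 0% = growth equal to vehicle treated cultures.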 Particulars: S. cerevisiae cln2 rad14 strain, hits give high values. In outline:
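Yeast strain cln2 rad14, bearing defects in cell cycle control and DNA repair, serves as the test system; values reflect growth inhibition compared with vehicle.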

Test [5] is described as follows: NCI Yeast Anticancer Drug Screen. Data for the bub3 strain (AID 167). Particulars: S. cerevisiae bub3 mutant strain, hits give high values. In outline:
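In this screen, a yeast mutant lacking normal mitotic checkpoint function is challenged with compound. Relative growth versus vehicle gives the inhibition value.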

The nature of test [6]: NCI Yeast Anticancer Drug Screen. Data for the mlh1 rad18 strain (AID 175). To be noted: S. cerevisiae mlh1 rad18 strain growth inhibition, hits give high values. The gist of the method: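 Steps: expose repair-defective yeast to compound; measure growth; express inhibition against vehicle-treated controls.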
The mark [7] stands for this setting: at 5.0 µM (retest, dose inferred, filed as 0.5).
The mark [8] stands for this setting: at 50.0 µM (retest, dose inferred, filed as 5.0).

The panel holds about 79,000 compounds, 15% with a hit somewhere; the sample as a whole holds those more often. Unmarked numbers belong to inactive results. The source made the active and inactive calls. Cut-off read from the data, not from the text of the source: active = growth inhibition above about 70%; inactive = the rest.

For `O=C(c1ccc(Cl)c([N+](=O)[O-])c1)c1ccc(Cl)c([N+](=O)[O-])c1`, the growth inhibition in test [1] (setting [7]) is 21%; in test [1] (setting [8]) it was 93% (active); in test [1] (at 50.0 µM) it was 59%; in test [2] (setting [7]), 12%; in test [2] (setting [8]) it was 94% (active); in test [2] (at 50.0 µM), 93.4% (active). Besides, the growth inhibition in test [3] (setting [7]) was 13%; in test [3] (setting [8]), 90% (active); in test [3] (at 50.0 µM), 85% (active); in test [4] (setting [7]), 1%; in test [4] (setting [8]), 80% (active); in test [4] (at 50.0 µM) it was 39.5%. Moreover, the growth inhibition in test [5] (setting [7]) was -8%; in test [5] (setting [8]), 95% (active); in test [5] (at 50.0 µM) it was 96.2% (active); in test [6] (setting [7]) it was 24%; in test [6] (setting [8]), 96% (active); in test [6] (at 50.0 µM), 96.7% (active).
On to `O=C1OCCN1/N=C/c1ccc([N+](=O)[O-])o1`, for which the growth inhibition in test [1] (setting [7]) was 14%; in test [1] (setting [8]), 54%; in test [1] (at 50.0 µM), 81.2% (active); in test [2] (setting [7]), 7%; in test [2] (setting [8]), 30%; in test [2] (at 50.0 µM) it was 54.1%. Further, the growth inhibition in test [3] (setting [7]) was 9%; in test [3] (setting [8]) it was 62%; in test [3] (at 50.0 µM), 87.7% (active); in test [4] (setting [7]), -2%; in test [4] (setting [8]), 27%; in test [4] (at 50.0 µM), 50.1%. In addition, the growth inhibition is 7% in test [5] (setting [7]); 39% in test [5] (setting [8]); 40.8% in test [5] (at 50.0 µM); 30% in test [6] (setting [7]); 72% (active) in test [6] (setting [8]); 88.5% (active) in test [6] (at 50.0 µM).
Regarding `Cc1ccc(S(=O)(=O)Oc2c([N+](=O)[O-])cc(C)cc2[N+](=O)[O-])cc1`, the growth inhibition in test [1] (setting [7]) is 29%; in test [1] (setting [8]), 54%; in test [1] (at 50.0 µM) it was 96.6% (active); in test [2] (setting [7]) it was 10%; in test [2] (setting [8]), 29%; in test [2] (at 50.0 µM), 97.6% (active). For the same compound, the growth inhibition in test [3] (setting [7]) is 14%; in test [3] (setting [8]), 21%; in test [3] (at 50.0 µM), 98.2% (active); in test [4] (setting [7]), -1%; in test [4] (setting [8]), 17%; in test [4] (at 50.0 µM) it was 82.7% (active). The growth inhibition in test [5] (setting [7]) was 5%; in test [5] (setting [8]), 34%; in test [5] (at 50.0 µM) it was 94% (active); in test [6] (setting [7]), 17%; in test [6] (setting [8]), 59%; in test [6] (at 50.0 µM), 95.1% (active).
Consider `CN(C)C(=S)NC(=S)Nc1ccc2ccccc2c1`, for which the growth inhibition in test [1] (setting [7]) was 5%; in test [1] (setting [8]) it was 88% (active); in test [1] (at 50.0 µM) it was 62.8%; in test [2] (setting [7]), 17%; in test [2] (setting [8]), 89% (active); in test [2] (at 50.0 µM), 40.9%. The growth inhibition in test [3] (setting [7]) was 34%; in test [3] (setting [8]) it was 82% (active); in test [3] (at 50.0 µM), 66.2%; in test [4] (setting [7]), 8%; in test [4] (setting [8]), 87% (active); in test [4] (at 50.0 µM), 46.5%. Also, the growth inhibition was 2% in test [5] (setting [7]); 92% (active) in test [5] (setting [8]); 57.4% in test [5] (at 50.0 µM); 12% in test [6] (setting [7]); 92% (active) in test [6] (setting [8]); 73.3% (active) in test [6] (at 50.0 µM).
Take `Cc1ccc2cc3ccccc3c(-c3ccccc3)c2c1`: the growth inhibition in test [1] (setting [7]) is 5%; in test [1] (setting [8]), -3%; in test [1] (at 50.0 µM), 10.6%; in test [2] (setting [7]), -13%; in test [2] (setting [8]), -29%; in test [2] (at 50.0 µM) it was 12.9%. For the same compound, the growth inhibition in test [3] (setting [7]) is 6%; in test [3] (setting [8]), -61%; in test [3] (at 50.0 µM), -9.35%; in test [4] (setting [7]), 5%; in test [4] (setting [8]), -16%; in test [4] (at 50.0 µM), 37%. Besides, the growth inhibition in test [5] (setting [7]) was -11%; in test [5] (setting [8]), -12%; in test [5] (at 50.0 µM), -1.15%; in test [6] (setting [7]), -2%; in test [6] (setting [8]), 0%; in test [6] (at 50.0 µM), -5.65%.
For `CC(=O)C1CCC2C3CC(F)C4(O)CC(O)CCC4(C)C3CCC12C` (configuration not stated), the growth inhibition in test [1] (setting [7]) was -120%; in test [1] (setting [8]), 98% (active); in test [1] (at 50.0 µM), 4.1%; in test [2] (setting [7]) it was -3%; in test [2] (setting [8]), 99% (active); in test [2] (at 50.0 µM), -1%. Also, the growth inhibition in test [3] (setting [7]) was -1%; in test [3] (setting [8]), 95% (active); in test [3] (at 50.0 µM) it was 62%; in test [4] (setting [7]), -6%; in test [4] (setting [8]), 58%; in test [4] (at 50.0 µM) it was -9.95%. Besides, the growth inhibition in test [5] (setting [7]) is -4%; in test [5] (setting [8]), 33%; in test [5] (at 50.0 µM) it was 85.7% (active); in test [6] (setting [7]), -20%; in test [6] (setting [8]), 99% (active); in test [6] (at 50.0 µM) it was 32.4%.
As for `COc1ccc2c(c1)OC(OC)(c1ccccc1)C(O)(OC)C2=O` (configuration not stated), the growth inhibition was 1% in test [1] (setting [7]); 21% in test [1] (setting [8]); 40.7% in test [1] (at 50.0 µM); -7% in test [2] (setting [7]); 22% in test [2] (setting [8]); 31.8% in test [2] (at 50.0 µM). Moreover, the growth inhibition in test [3] (setting [7]) was 3%; in test [3] (setting [8]), 35%; in test [3] (at 50.0 µM) it was 59%; in test [4] (setting [7]), -9%; in test [4] (setting [8]) it was 15%; in test [4] (at 50.0 µM), 7.25%. Besides, the growth inhibition was -1% in test [5] (setting [7]); 17% in test [5] (setting [8]); 20.4% in test [5] (at 50.0 µM); -4% in test [6] (setting [7]); 33% in test [6] (setting [8]); 44.4% in test [6] (at 50.0 µM).
For the compound `CC/C(=C(/CC)c1ccc(O)cc1)c1ccc([O-])cc1.CC/C(=C(/CC)c1ccc(O)cc1)c1ccc([O-])cc1.O=C([CH-]C(=O)c1ccccc1)c1ccccc1.O=C([CH-]C(=O)c1ccccc1)c1ccccc1.[Ti+4]`, the growth inhibition in test [1] (setting [7]) was 64%; in test [1] (setting [8]) it was 95% (active); in test [1] (at 50.0 µM), 88.8% (active); in test [2] (setting [7]) it was 60%; in test [2] (setting [8]), 97% (active); in test [2] (at 50.0 µM), 92% (active). The growth inhibition in test [3] (setting [7]) is 74% (active); in test [3] (setting [8]), 98% (active); in test [3] (at 50.0 µM), 92.8% (active); in test [4] (setting [7]) it was 56%; in test [4] (setting [8]) it was 96% (active); in test [4] (at 50.0 µM) it was 91.5% (active). The growth inhibition in test [5] (setting [7]) was 78% (active); in test [5] (setting [8]), 98% (active); in test [5] (at 50.0 µM), 90.2% (active); in test [6] (setting [7]) it was 80% (active); in test [6] (setting [8]), 93% (active); in test [6] (at 50.0 µM), 89% (active).
In the case of `O=C1NC(=O)C(c2ccccc2)(c2ccccc2)C2CC3c4[nH]c5ccccc5c4CCN3CC12` (configuration not stated), the growth inhibition in test [1] (setting [7]) is 5%; in test [1] (setting [8]), 61%; in test [1] (at 50.0 µM), 64.5%; in test [2] (setting [7]), 6%; in test [2] (setting [8]) it was 63%; in test [2] (at 50.0 µM), 59.1%. In addition, the growth inhibition in test [3] (setting [7]) was 5%; in test [3] (setting [8]) it was 65%; in test [3] (at 50.0 µM) it was 56%; in test [4] (setting [7]), 6%; in test [4] (setting [8]), 66%; in test [4] (at 50.0 µM) it was 46.6%. For the same compound, the growth inhibition in test [5] (setting [7]) was 6%; in test [5] (setting [8]), 51%; in test [5] (at 50.0 µM) it was 37.5%; in test [6] (setting [7]), 1%; in test [6] (setting [8]), 60%; in test [6] (at 50.0 µM) it was 73.8% (active).

For the origin of these results see PubChem BioAssay (NCI).
